Where “and” joins values, the source holds several entries; their conditions need not be identical. Identical values can stand only once. Records with an inconclusive call do not appear. A structure can be active in one record and inactive in another. Calls of active or inactive are those of the source. Unless noted, calls follow the shape of the dose curve; as a rule, active = well fitted curve in the direction sought with a large enough effect in the repeat runs; inconclusive = weak or mixed curves; inactive = no such curve, though single readings can be large; an effect the other way counts as inactive or inconclusive.

The target in assay [1] is Progesterone receptor (Homo sapiens) (UniProt P06401). In words: qHTS assay to identify small molecule agonists of the progesterone receptor (PR) signaling pathway (AID 1346784; calls by dose curve; also: nearly all actives have a fitted effect of over 30% in size). The method in brief:
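PR-UAS-bla HEK 293T cells (beta-lactamase reporter under UAS) in 2% charcoal-stripped FBS, dosed with 23 nL compound after 6 hr, incubated 16hr at 37C. LiveBLAzer B/G FRET substrate added, fluorescence read after 2 hours.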
(In general: qHTS replaces the single test concentration by a dilution series.)

Assay [2] shares this target. In words: qHTS assay to identify small molecule antagonists of the progesterone receptor (PR) signaling pathway (AID 1346795; active = well fitted inhibition curve with a large enough effect in the signal ratio in the repeat runs, not every such curve was filed as active; the % refers to the signal ratio; also: potency is read from the fitted curve at half-maximal effect). The method in brief:
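PR-UAS-bla HEK293T cells with beta-lactamase reporter under UAS control, in 2% charcoal-stripped FBS, treated with compounds plus 1 nM promegestone (R5020, final) for 16 hr at 37C. Read-out: FRET beta-lactamase substrate fluorescence after 2 hr at room temperature.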

A short description of assay [3]: qHTS assay to identify small molecule agonists of the progesterone receptor (PR) signaling pathway - cell viability counter screen (AID 1346799; calls by dose curve; also: nearly all actives have a fitted effect of over 45% in size; also: potency is read from the fitted curve at half-maximal effect). The method in brief: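 Counter screen in the PR-UAS-bla HEK293T wells (2% charcoal-stripped FBS, 16 h compound exposure at 37 C) after the bla read. CellTiter-Glo added, 30 min at room temperature, luminescence read as cell viability.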

Assay [4] can be described thus: qHTS assay to identify small molecule antagonists of the TGF-beta/Smad signaling pathway - cell viability counter screen (AID 1346824). Also: nearly all actives have a fitted effect of over 50% in size. The method in brief: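 Cytotoxicity counter-screen run in the same wells as the beta-lactamase Smad reporter read: CellTiter-Glo luminescence after 30 min at room temperature. HEK 293T SBE-bla cells had 5 hr compound exposure at 37 C with TGF-beta1 (0.25 ng/mL stock).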

Assay [5] in a line: qHTS assay to identify small molecule agonists of the TGF-beta/Smad signaling pathway - cell viability counter screen (AID 1346829). Also: top concentration of the series differs between compounds; nearly all actives have a fitted effect of over 45% in size. The method in brief:
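After overnight seating at 37 C and 5% CO2, reporter cells got compounds for 5 hr and FRET substrate for 2 hr; cell viability then came from CellTiter-Glo luminescence.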

Assay [6] in a line: qHTS assay to identify small molecule agonists of the TGF-beta/Smad signaling pathway (AID 1346859; active = well fitted activation curve with a large enough effect in the signal ratio in the repeat runs, not every such curve was filed as active; the % refers to the signal ratio; also: series mostly up to about 77 µM). The method in brief:
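SBE-bla HEK293T cells plated overnight, then compound exposure for 5 h at 37 C. Beta-lactamase reporter read with LiveBLAzer B/G FRET substrate after 2 h at room temperature, fluorescence at 405 nm excitation, 460/530 nm emission.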

Assay [7] concerns the target Thyrotropin-releasing hormone receptor (Homo sapiens) (UniProt P34981). In words: qHTS assay to identify small molecule antagonists of the thyrotropin-releasing hormone receptor (TRHR) signaling pathway (AID 1346877; active = well fitted inhibition curve with a large enough effect in the repeat runs, not every such curve was filed as active; also: series mostly up to about 51 µM). The method in brief: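 Cells (TRHR-HEK293) are plated and kept 18 h at 37 °C/5% CO2. A calcium-sensitive dye is added for 2 h, compound follows for 5 min at room temperature, and TRH is then given at 1 nM final.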

Assay [8] shares this target. In words: qHTS assay to identify small molecule agonists of the thyrotropin-releasing hormone receptor (TRHR) signaling pathway (AID 1346891; calls by dose curve; also: series mostly up to about 58 µM). The method in brief:
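HEK293 cells expressing TRHR plated 18 h at 37 C/5% CO2, calcium dye-loaded 2 h at 37 C, then compound added (agonist mode); kinetic calcium fluorescence read 3 min at 1 s intervals; 15 concentrations in triplicate.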

The nature of assay [9]: Human pregnane X receptor (PXR) small molecule agonists, qHTS cell viability counter screen (AID 1346977). Also: nearly all actives have a fitted effect of over 50% in size. Also: potency is read from the fitted curve at half-maximal effect. The method in brief:
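PXR-Luc HepG2 cells (2,000/well, 5% charcoal-stripped FBS) preincubated 5 hr, then exposed to compounds 24 hr at 37 C. Viability read in the same wells by CellTiter-Fluor fluorescence, reagent added at 23 hr, 1 hr incubation.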

Assay [10] in a line: qHTS assay to identify small molecule antagonists of the progesterone receptor (PR) signaling pathway - cell viability counter screen (AID 1346798). Also: series mostly up to about 92 µM; nearly all actives have a fitted effect of over 50% in size. The method in brief: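 PR-UAS-bla HEK293T cells, 3,000/well in 2% charcoal-stripped FBS medium, dosed with compounds plus R5020 agonist and incubated 16 h at 37C. Viability then measured in the same wells by CellTiter-Glo luminescence after 30 min at RT.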

Progesterone receptor (Homo sapiens), sequence (P06401 whole entry, looked up): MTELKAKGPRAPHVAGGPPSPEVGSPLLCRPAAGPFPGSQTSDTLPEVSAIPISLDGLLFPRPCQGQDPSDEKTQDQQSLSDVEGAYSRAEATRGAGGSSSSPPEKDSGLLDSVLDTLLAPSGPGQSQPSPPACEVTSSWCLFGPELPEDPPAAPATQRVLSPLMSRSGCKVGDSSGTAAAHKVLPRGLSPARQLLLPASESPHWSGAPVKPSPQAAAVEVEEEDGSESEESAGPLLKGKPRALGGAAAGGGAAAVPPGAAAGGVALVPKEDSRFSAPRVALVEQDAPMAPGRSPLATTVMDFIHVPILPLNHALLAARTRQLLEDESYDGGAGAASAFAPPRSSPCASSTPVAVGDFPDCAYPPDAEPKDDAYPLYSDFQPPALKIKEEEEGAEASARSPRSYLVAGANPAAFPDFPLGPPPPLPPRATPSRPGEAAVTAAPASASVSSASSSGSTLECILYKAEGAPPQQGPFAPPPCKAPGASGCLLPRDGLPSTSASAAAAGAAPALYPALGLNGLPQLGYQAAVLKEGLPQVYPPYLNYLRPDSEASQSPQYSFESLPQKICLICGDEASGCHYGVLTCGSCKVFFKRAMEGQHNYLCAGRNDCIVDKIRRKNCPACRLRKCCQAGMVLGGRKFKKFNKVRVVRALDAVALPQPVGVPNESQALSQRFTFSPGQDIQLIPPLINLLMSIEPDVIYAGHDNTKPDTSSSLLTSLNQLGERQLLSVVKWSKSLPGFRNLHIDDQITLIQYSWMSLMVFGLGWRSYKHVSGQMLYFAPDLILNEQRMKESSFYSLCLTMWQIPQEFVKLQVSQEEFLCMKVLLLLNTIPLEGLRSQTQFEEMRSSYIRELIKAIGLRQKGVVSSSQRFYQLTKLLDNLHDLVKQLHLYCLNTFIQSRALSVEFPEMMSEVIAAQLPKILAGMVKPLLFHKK
Thyrotropin-releasing hormone receptor (Homo sapiens), sequence (P34981 whole entry, looked up): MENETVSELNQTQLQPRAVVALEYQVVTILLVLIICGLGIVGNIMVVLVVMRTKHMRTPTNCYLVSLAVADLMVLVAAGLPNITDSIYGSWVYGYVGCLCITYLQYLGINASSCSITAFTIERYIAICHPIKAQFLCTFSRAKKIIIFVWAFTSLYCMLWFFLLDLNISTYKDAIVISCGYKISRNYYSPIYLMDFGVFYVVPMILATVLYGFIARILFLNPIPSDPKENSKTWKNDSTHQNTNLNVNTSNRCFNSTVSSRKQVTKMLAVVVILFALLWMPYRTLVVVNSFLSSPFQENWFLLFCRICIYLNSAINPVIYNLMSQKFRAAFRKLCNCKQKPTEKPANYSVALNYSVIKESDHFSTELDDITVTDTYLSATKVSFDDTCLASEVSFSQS

On to `CC1(C)CCC(Cc2ccc(Cl)cc2)C1(O)Cn1cncn1` (centres undefined), for which the Potency entry in [1], in assay [3], in assay [4], in assay [5], in [7] and in [8] was “inactive” in each case. The Potency in assay [2] is 4.33 µM (active). In addition, in assay [6], the result was inactive.
For the compound `CCCCN=C=O`, the Potency result in [1], in assay [2], in assay [3], in [4], in assay [5] and in assay [7] was “inactive” in each case. The Potency result in [8] and in assay [9] was “inactive” throughout. The compound was called inactive in [6].
`CCCN(CC1CC1)c1c([N+](=O)[O-])cc(C(F)(F)F)cc1[N+](=O)[O-]`: the Potency result in [1], in assay [10], in assay [3], in [4], in [5] and in assay [7] was “inactive” in each case. Further, the Potency result in assay [8] and in assay [9] was “inactive” in each case. Moreover, the compound was called inactive in [6].
`Brc1ccc(Oc2ccccc2)cc1`: the Potency result in assay [1], in assay [2], in assay [3], in [4], in assay [5] and in assay [7] was “inactive” each time. Moreover, the Potency entry in assay [8] and in assay [9] was “inactive” throughout. For the same compound, the compound was classed as inactive in [6].
Turning to `CCCCC(CC)COP(=O)(Oc1ccccc1)Oc1ccccc1` (centres undefined), the Potency entry in assay [1], in assay [10], in assay [3], in [4], in assay [5] and in [7] was “inactive” in each case. Besides, the Potency result in [8] and in assay [9] was “inactive” each time. For the same compound, the compound was classed as inactive in assay [6].
For the compound `O=C(O)C1(c2ccc3c(c2)OC[C@H](Cc2ccc(-c4ccccc4)cc2)[C@H]3O)CCCC1`, the Potency result in assay [1], in assay [4] and in assay [5] was “inactive” in each case. Further, in [2], the Potency was 48.6 µM (active).
As to `CCOP(=S)(OCC)SCn1nnc2ccccc2c1=O`, the Potency entry in [1], in assay [4], in assay [5], in assay [7] and in assay [8] was “inactive” each time. Further, the Potency in assay [2] was 27.3 µM (active). Moreover, the outcome in [6] was inactive.
`N#C/C(N)=C(/N)C#N`: the Potency result in assay [1], in assay [10], in [3], in assay [4], in [5] and in [7] was “inactive” each time. The Potency entry in [8] and in assay [9] was “inactive” throughout. In addition, in [6], the compound was called inactive.
As for `O=[N+]([O-])c1ccccc1CCl`, the Potency result in assay [1], in assay [10], in assay [3], in assay [4], in assay [5] and in [7] was “inactive” throughout. Also, the Potency result in assay [8] and in [9] was “inactive” in each case. In assay [6], the result was inactive.
Consider `CN1C[C@H](CNC(=O)OCc2ccccc2)C[C@@H]2c3cccc4c3c(cn4C)C[C@H]21`, for which the Potency result in [1], in [2], in assay [4], in assay [5], in assay [7] and in assay [8] was “inactive” each time. Further, the call in assay [6] was inactive. Further, in assay [9], the Potency is 26.6 µM (active).
As for `CC1CC(CC2CCC(N)C(C)C2)CCC1N` (centres undefined), the Potency result in [1], in assay [2], in assay [4], in assay [5], in assay [7] and in assay [8] was “inactive” each time. The outcome in assay [6] was inactive.
Consider `CCOP(=S)(OCC)SCSCC`, for which the Potency entry in [1], in assay [10], in [3], in assay [4], in assay [5] and in assay [7] was “inactive” throughout. Moreover, the Potency result in [8] and in [9] was “inactive” in each case. In addition, the compound was called inactive in assay [6].
Consider `O=C1C(=O)c2cccc3cccc1c23`, for which the Potency result in assay [1], in assay [10], in [3], in assay [4], in [5] and in assay [7] was “inactive” each time. The Potency entry in [8] and in assay [9] was “inactive” each time. Further, the compound was called inactive in assay [6].
Regarding `O=[N+]([O-])C(Br)(CO)CO`, the Potency entry in assay [1], in assay [2], in assay [3], in [4], in assay [5] and in [7] was “inactive” each time. The Potency entry in assay [8] and in assay [9] was “inactive” each time. Moreover, the result in assay [6] was inactive.
On to `Nc1ccc([N+](=O)[O-])cc1[N+](=O)[O-]`, for which the Potency entry in assay [1], in assay [10], in assay [3], in assay [4], in assay [5] and in assay [7] was “inactive” in each case. Moreover, the Potency result in assay [8] is “inactive”. For the same compound, in [6], the call was inactive.
Turning to `CCCCOC(=O)c1ccccc1C(=O)OCc1ccccc1`, the Potency result in assay [1], in [10], in assay [3], in [4], in [5] and in assay [7] was “inactive” throughout. In addition, the Potency result in assay [8] is “inactive”. For the same compound, the result in assay [6] was inactive. For the same compound, the Potency result in assay [9] is “inactive and 48.6 µM (active)”.
As for `CC(C)=CCOc1c2occc2cc2ccc(=O)oc12`, the Potency result in assay [1], in assay [10], in [3], in [4], in [5] and in assay [7] was “inactive” each time. For the same compound, the Potency result in [8] and in [9] was “inactive” throughout. The result in assay [6] was inactive.
Regarding `COC(=O)C(Br)CBr` (centres undefined), the Potency result in assay [1], in [2], in [3], in [4], in assay [5] and in assay [7] was “inactive” throughout. The Potency entry in assay [8] and in [9] was “inactive” throughout. Besides, the compound was called inactive in [6].
As to `CC(C)(CCl)C(=O)Cl`, the Potency entry in [1], in assay [2], in [4], in assay [5], in assay [7] and in assay [8] was “inactive” each time. Also, in [9], the Potency result is “inactive”. Also, the Potency in [3] was 48.5 µM (active). Moreover, in [6], the outcome was inactive.

Source of the values: PubChem BioAssay (Tox21).
